# Assay results: the supplement of paper PMC4466140
# Experiments:
# Experiment in all cases: SPOT peptide array binding signal intensity (averaged, normalized) (arbitrary units (background-subtracted, floor 0; scale differs between SH3 domains)); higher = stronger binding of the SH3 domain to the peptide
# [1] = biological target: AgAbp1
# Procedure, shortened: (§1)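 GST-fused SH3 domains from four yeast species were expressed in E. coli BL21(DE3), purified on glutathione Sepharose and incubated at 10 μg/ml overnight at 4°C in TBS-based blocking buffer on cellulose membranes carrying synthetic 15-mer peptides, with cysteines replaced by serines. Bound protein was detected with anti-GST antibody, an HRP anti-mouse secondary and luminol, then imaged and quantified with Genespotter. Binding signal is the normalized, background-subtracted spot intensity averaged over replicates, in arbitrary units that differ between domains.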
# [2] = biological target: AgBbc1
# Procedure, shortened: as §1
# [3] = biological target: AgBem1-D1
# Procedure, shortened: as §1
# [4] = biological target: AgBzz1-D1
# Procedure, shortened: as §1
# [5] = biological target: AgBzz1-D2
# Procedure, shortened: as §1
# [6] = biological target: AgCyk3
# Procedure, shortened: as §1
# [7] = biological target: AgFus1
# Procedure, shortened: as §1
# [8] = biological target: AgHof1
# Procedure, shortened: as §1
# [9] = biological target: AgHse1
# Procedure, shortened: as §1
# [10] = biological target: AgLsb1
# Procedure, shortened: as §1
# [11] = biological target: AgLsb4
# Procedure, shortened: as §1
# [12] = biological target: AgMyo5
# Procedure, shortened: as §1
# [13] = biological target: AgNbp2
# Procedure, shortened: as §1
# [14] = biological target: AgRvs167
# Procedure, shortened: as §1
# [15] = biological target: AgSho1
# Procedure, shortened: as §1
# [16] = biological target: AgSla1-D1-D2
# Procedure, shortened: as §1
# [17] = biological target: AgSla1-D3
# Procedure, shortened: as §1
# [18] = biological target: CaAbp1-D1
# Procedure, shortened: as §1
# [19] = biological target: CaAbp1-D2
# Procedure, shortened: as §1
# [20] = biological target: CaBbc1
# Procedure, shortened: as §1
# [21] = biological target: CaBem1-D1
# Procedure, shortened: as §1
# [22] = biological target: CaBzz1-D1
# Procedure, shortened: as §1
# [23] = biological target: CaBzz1-D2
# Procedure, shortened: as §1
# [24] = biological target: CaCyk3
# Procedure, shortened: as §1
# [25] = biological target: CaFus1
# Procedure, shortened: as §1
# [26] = biological target: CaHof1
# Procedure, shortened: as §1
# [27] = biological target: CaHse1
# Procedure, shortened: as §1
# [28] = biological target: CaLsb1
# Procedure, shortened: as §1
# [29] = biological target: CaLsb4
# Procedure, shortened: as §1
# [30] = biological target: CaMyo5
# Procedure, shortened: as §1
# [31] = biological target: CaNbp2
# Procedure, shortened: as §1
# [32] = biological target: CaRvs167
# Procedure, shortened: as §1
# [33] = biological target: CaRvs167-3
# Procedure, shortened: as §1
# [34] = biological target: CaSho1
# Procedure, shortened: as §1
# [35] = biological target: CaSla1-D1-D2
# Procedure, shortened: as §1
# [36] = biological target: CaSla1-D3
# Procedure, shortened: as §1
# [37] = biological target: ScAbp1
# Procedure, shortened: as §1
# [38] = biological target: ScBbc1
# Procedure, shortened: as §1
# [39] = biological target: ScBem1-D1
# Procedure, shortened: as §1
# [40] = biological target: ScBzz1-D1
# Procedure, shortened: as §1
# [41] = biological target: ScBzz1-D2
# Procedure, shortened: as §1
# [42] = biological target: ScCyk3
# Procedure, shortened: as §1
# [43] = biological target: ScFus1
# Procedure, shortened: as §1
# [44] = biological target: ScHof1
# Procedure, shortened: as §1
# [45] = biological target: ScHse1
# Procedure, shortened: as §1
# [46] = biological target: ScLsb1
# Procedure, shortened: as §1
# [47] = biological target: ScLsb2
# Procedure, shortened: as §1
# [48] = biological target: ScLsb3
# Procedure, shortened: as §1
# [49] = biological target: ScLsb4
# Procedure, shortened: as §1
# [50] = biological target: ScMyo3
# Procedure, shortened: as §1
# [51] = biological target: ScMyo5
# Procedure, shortened: as §1
# [52] = biological target: ScNbp2
# Procedure, shortened: as §1
# [53] = biological target: ScPex13
# Procedure, shortened: as §1
# [54] = biological target: ScRvs167
# Procedure, shortened: as §1
# [55] = biological target: ScSho1
# Procedure, shortened: as §1
# [56] = biological target: ScSla1-D1-D2
# Procedure, shortened: as §1
# [57] = biological target: ScSla1-D3
# Procedure, shortened: as §1
# [58] = biological target: SpAbp1-D1
# Procedure, shortened: as §1
# [59] = biological target: SpBbc1
# Procedure, shortened: as §1
# [60] = biological target: SpBzz1-D1
# Procedure, shortened: as §1
binder,measurement,setting,value
WTQRRGPLVVYAEDN,SPOT peptide array binding signal intensity,[1],≤ 0
same,SPOT peptide array binding signal intensity,[2],7
same,SPOT peptide array binding signal intensity,[3],102
same,SPOT peptide array binding signal intensity,[4],11
same,SPOT peptide array binding signal intensity,[5],22.5
same,SPOT peptide array binding signal intensity,[6],0.5
same,SPOT peptide array binding signal intensity,[7],35.5
same,SPOT peptide array binding signal intensity,[8],15.5
same,SPOT peptide array binding signal intensity,[9],20.5
same,SPOT peptide array binding signal intensity,[10],4
same,SPOT peptide array binding signal intensity,[11],17.5
same,SPOT peptide array binding signal intensity,[12],3
same,SPOT peptide array binding signal intensity,[13],≤ 0
same,SPOT peptide array binding signal intensity,[14],1.17
same,SPOT peptide array binding signal intensity,[15],4
same,SPOT peptide array binding signal intensity,[16],20
same,SPOT peptide array binding signal intensity,[17],2
same,SPOT peptide array binding signal intensity,[18],≤ 0
same,SPOT peptide array binding signal intensity,[19],≤ 0
same,SPOT peptide array binding signal intensity,[20],27.2
same,SPOT peptide array binding signal intensity,[21],3
same,SPOT peptide array binding signal intensity,[22],286
same,SPOT peptide array binding signal intensity,[23],142
same,SPOT peptide array binding signal intensity,[24],18
same,SPOT peptide array binding signal intensity,[25],190
same,SPOT peptide array binding signal intensity,[26],1.5
same,SPOT peptide array binding signal intensity,[27],6.25
same,SPOT peptide array binding signal intensity,[28],6.5
same,SPOT peptide array binding signal intensity,[29],29.5
same,SPOT peptide array binding signal intensity,[30],26
same,SPOT peptide array binding signal intensity,[31],44.5
same,SPOT peptide array binding signal intensity,[32],12.2
same,SPOT peptide array binding signal intensity,[33],3.5
same,SPOT peptide array binding signal intensity,[34],32
same,SPOT peptide array binding signal intensity,[35],≤ 0
same,SPOT peptide array binding signal intensity,[36],0.25
same,SPOT peptide array binding signal intensity,[37],1
same,SPOT peptide array binding signal intensity,[38],≤ 0
same,SPOT peptide array binding signal intensity,[39],11.5
same,SPOT peptide array binding signal intensity,[40],28
same,SPOT peptide array binding signal intensity,[41],58
same,SPOT peptide array binding signal intensity,[42],10
same,SPOT peptide array binding signal intensity,[43],28.5
same,SPOT peptide array binding signal intensity,[44],0.5
same,SPOT peptide array binding signal intensity,[45],140
same,SPOT peptide array binding signal intensity,[46],3.5
same,SPOT peptide array binding signal intensity,[47],≤ 0
same,SPOT peptide array binding signal intensity,[48],5
same,SPOT peptide array binding signal intensity,[49],≤ 0
same,SPOT peptide array binding signal intensity,[50],16
same,SPOT peptide array binding signal intensity,[51],9
same,SPOT peptide array binding signal intensity,[52],1.5
same,SPOT peptide array binding signal intensity,[53],1
same,SPOT peptide array binding signal intensity,[54],20.8
same,SPOT peptide array binding signal intensity,[55],≤ 0
same,SPOT peptide array binding signal intensity,[56],≤ 0
same,SPOT peptide array binding signal intensity,[57],9
same,SPOT peptide array binding signal intensity,[58],6
same,SPOT peptide array binding signal intensity,[59],2.75
same,SPOT peptide array binding signal intensity,[60],458
